16 compounds from PubChem BioAssay can be followed below.

The term inhibition denotes the drop in the measured response relative to a control, in per cent.

The target of this assay is Pantothenate synthetase (Mycobacterium tuberculosis (strain ATCC 25618 / H37Rv)) (UniProt P9WIL5). Briefly: Coupled enzyme confirmation of inhibitors against recombinant Mtb PanC (AID 375).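 Note: 0% = full reaction with vehicle and 100% = no enzyme background.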 The following applies: coupled enzyme assay; at 10 µM, stronger effect = higher value.

Values without a mark were called inactive. The rule behind the calls is not given here.

Sequence of Pantothenate synthetase (Mycobacterium tuberculosis (strain ATCC 25618 / H37Rv)) (P9WIL5 whole entry, looked up): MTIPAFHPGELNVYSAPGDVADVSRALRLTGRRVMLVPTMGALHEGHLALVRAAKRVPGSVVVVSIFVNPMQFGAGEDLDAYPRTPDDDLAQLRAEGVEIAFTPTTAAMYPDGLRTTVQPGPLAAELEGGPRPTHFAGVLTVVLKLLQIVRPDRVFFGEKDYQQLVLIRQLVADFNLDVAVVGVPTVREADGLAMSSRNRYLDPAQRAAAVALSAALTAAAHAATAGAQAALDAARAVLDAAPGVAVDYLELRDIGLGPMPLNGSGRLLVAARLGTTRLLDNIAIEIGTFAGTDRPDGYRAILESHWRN

On to `CC1=Nn2c(nnc2-c2ccccn2)SC1`, for which the inhibition was 7%. As for `CC(C)(C)n1nc2c(c1NC(=O)COc1ccc(Cl)cc1)CSC2`, the figure is 0%; as for `CCN(CC)CCN1C(=O)C(=O)/C(=C(/O)c2ccc(OC(C)C)cc2)C1c1ccncc1` (stereo unspecified), 5%; as for `CCC(C)NC(=O)c1cc(-c2ccc(OC)cc2)on1` (stereo unspecified), 0%. Under `O=C(O)C1CCCN1S(=O)(=O)c1ccc2ccccc2c1` (stereo unspecified) stands 3%; under `Cc1c(NC(=O)Cn2nc(C(=O)O)c3ccccc3c2=O)c(=O)n(-c2ccccc2)n1C`, 0%; under `CCCc1cc(=O)oc2c(C)c3occ(C)c3cc12`, 1%. As for `O=C(CSc1nc(O)c(Cc2ccccc2)c(=O)[nH]1)Nc1ccccc1`, the figure is 0%; as for `CCC(CO)Nc1ncnc2c1cnn2-c1ccc(Cl)cc1` (stereo unspecified), 6%; as for `O=C(O)C1CC(=O)N(c2ccc(OCc3c(F)cccc3Cl)cc2)C1` (stereo unspecified), 2%. With `COc1cccc(C2=NOC(C(=O)N3CCN(c4ccccc4)CC3)C2)c1OC` (stereo unspecified), the inhibition was 1%. Under `C[C@]12CC[C@@H]3c4ccc(OS(=O)(=O)O)cc4CC[C@H]3[C@@H]1CCC2=O` stands 0%; under `O=C(CN1C(=O)CSC1=O)N1CCc2ccccc2C1`, 3%; under `CCOC(=O)c1cc(-c2ccc(N)cc2)sc1N`, 0%. As for `COC(=O)c1cc(O)c(OCc2ccccc2)c(O)c1`, the inhibition was 0%. As for `CC1Cc2ccccc2N1C(=O)c1cnsn1` (stereo unspecified), the figure is 0%.
